Experimental data reported in PubChem BioAssay AID1024 (Sanford-Burnham Center for Chemical Genomics, 2008).
The whole screen tested about 96,000 compounds, of which about 1,400 (1.5%) were called active. The full list was thinned out, with actives kept by preference. Values without a mark were called inactive.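 Rule for the calls: active = activation factor of 2 or more for CYP2C9 at a 5 µM dose; inactive = the rest.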

Each compound was assayed against Cytochrome P450 2C9 (Homo sapiens) (UniProt P11712) (assay: enhancers of cytochrome P450 2C9 turnover – biochemical, luminescence, primary screen (AID 1024;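 note: 0 = sulfaphenazole-blocked wells and 1 = vehicle-only wells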)). Settings: recombinant CYP2C9, luciferin-H conversion, at 5 µM, active compounds read high, factor 1 = untreated enzyme, 0 = blocked.
Cytochrome P450 2C9 (Homo sapiens), sequence (P11712 whole entry, looked up): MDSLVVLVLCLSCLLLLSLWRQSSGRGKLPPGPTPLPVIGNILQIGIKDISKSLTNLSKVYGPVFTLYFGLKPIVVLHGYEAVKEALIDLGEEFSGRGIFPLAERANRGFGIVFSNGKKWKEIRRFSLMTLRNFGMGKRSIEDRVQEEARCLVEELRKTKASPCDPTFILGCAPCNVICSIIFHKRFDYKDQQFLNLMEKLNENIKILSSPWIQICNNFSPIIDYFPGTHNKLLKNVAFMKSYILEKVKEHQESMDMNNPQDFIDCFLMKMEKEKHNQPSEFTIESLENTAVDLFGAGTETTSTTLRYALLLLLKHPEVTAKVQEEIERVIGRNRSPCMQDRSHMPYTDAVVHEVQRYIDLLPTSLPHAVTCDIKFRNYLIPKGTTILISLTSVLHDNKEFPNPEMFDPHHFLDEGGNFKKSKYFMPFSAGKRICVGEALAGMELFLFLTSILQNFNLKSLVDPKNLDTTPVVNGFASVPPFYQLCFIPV

SMILES | activation factor
COc1ccccc1NC(=O)c1ccc(C)s1 | 3.5 (active)
Cc1cc(C)c2c(-n3cccc3)c(C(=O)NNS(=O)(=O)c3ccc(F)cc3)sc2n1 | 0
CC(C)C(=O)Nc1cccc(C(=O)Nc2ccc3c(c2)OCO3)c1 | 0.4
O=C(CCc1ccc(S(=O)(=O)N2CCOCC2)cc1)Nc1ccc2ccccc2c1 | 0.4
Cc1cc(C)nc(NC(=O)Nc2ccccc2C(F)(F)F)n1 | 2.9 (active)
Cc1nc(C)c(C(=O)Nc2cccc(C)c2C)o1 | 1
O=C(NC1CCCCC1)C1c2ccccc2C(=O)N1Cc1ccco1 (configuration not stated) | 0.9
CCOc1ccccc1NC(=O)Nc1cc(OC)ccc1OC | 1
CCN(c1ccccc1)S(=O)(=O)c1cccc(C(=O)O)c1 | 0.7
COc1ccc(NC(=O)Nc2ccc3nsnc3c2)cc1 | 0.8
Cc1cccc(NC(=O)C2CCN(S(=O)(=O)c3cccc4cccnc34)CC2)c1 | 2.8 (active)
CCOC(=O)Nc1ccc(S(=O)(=O)N(C)C(C)C)cc1 | 0.7
CCN1CCN(c2ccc([N+](=O)[O-])cc2C(=O)c2ccc(Cl)cc2)CC1 | 1.6
COc1ccc(NC(=O)C2CCCN(S(=O)(=O)c3cccc4cccnc34)C2)cc1OC (configuration not stated) | 1.2
Cc1nc(SCC(=O)N2CC(=O)Nc3ccccc32)c2c(C)c(C)sc2n1 | 0.4
COc1ccc(NCc2nnc(SCc3ccccc3)n2-c2ccc(OC)cc2)cc1 | 0.4
COc1ccc(C)cc1N(C)C(=O)c1coc(=O)c2ccccc12 | 0.7
CCc1cccc2c(C=C(C#N)C#N)cn(CC(=O)N3CCCCC3)c12 | 1
O=C(CN1CCOCC1)Nc1cc(Cl)ccc1Cl | 2.4 (active)
O=C(COc1ccccc1)NCc1ccc2c(c1)OCO2 | 0.7
CCOc1ccccc1C(=O)NCCCn1ccnc1 | 0.3
COc1ccc(C2CC(=O)n3c(nc4ccccc43)S2)cc1OC (configuration not stated) | 0.9
CCOC(=O)N1CCN(CC(=O)n2c(C)c(C)c3ccccc32)CC1 | 2.3 (active)
CCN(CC)Cc1csc2ccc(Br)cc12 | 1.1
Cc1n[nH]c(=S)n1/N=C/c1ccc(Br)o1 | 1
CCCc1cc(=O)[nH]c(SCC(=O)c2cc(C)n(CCC)c2C)n1 | 0.9
Cc1c(C#N)c(NC(=O)c2ccccc2)n(Cc2ccccc2)c1C | 0.4
